This is an account of results in PubChem BioAssay (NCATS).

Records with an inconclusive call do not appear. Activity calls are given as the source filed them. Calls come from the whole dose curve; as a rule, active = well fitted curve in the direction sought with a large enough effect in the repeat runs; inconclusive = weak or mixed curves; inactive = no such curve, though single readings can be large; an effect the other way counts as inactive or inconclusive.

Test [1] has as its target Cytochrome P450 2D6 (Homo sapiens) (UniProt P10635). Kind of test: Cytochrome P450 family 2 subfamily D member 6 (CYP2D6) small molecule antagonists: luciferase biochemical (cell-free) qHTS assay (AID 1645840). A digest of the protocol:
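P450-Glo CYP2D6 system: proluciferin substrate converted by enzyme to luciferin, read by luminescence proportional to activity. Enzyme-substrate mix with compound 10 min at room temperature, then NADPH regeneration 1 h before detection reagent.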

In test [2] the target is Cytochrome P450 2C9 (Homo sapiens) (UniProt P11712). The experiment in a line: Cytochrome P450 family 2 subfamily C member 9 (CYP2C9) small molecule antagonists: luciferase biochemical (cell-free) qHTS assay (AID 1645842). The essentials: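 P450-Glo CYP2C9 system: proluciferin substrate with enzyme in mix containing 0.4% BSA, 10 min at room temperature, then NADPH regeneration solution added and incubated 1 h at 37C. Detection reagent stopped reaction; luminescence read after 20 min as RLU.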
For orientation: Quantitative high-throughput screening tests each substance at several concentrations.
Note: nearly all actives have a fitted effect of over 55% in size.
Potency is the fitted concentration of half-maximal effect.

Sequence of Cytochrome P450 2C9 (Homo sapiens) (P11712 whole entry, looked up): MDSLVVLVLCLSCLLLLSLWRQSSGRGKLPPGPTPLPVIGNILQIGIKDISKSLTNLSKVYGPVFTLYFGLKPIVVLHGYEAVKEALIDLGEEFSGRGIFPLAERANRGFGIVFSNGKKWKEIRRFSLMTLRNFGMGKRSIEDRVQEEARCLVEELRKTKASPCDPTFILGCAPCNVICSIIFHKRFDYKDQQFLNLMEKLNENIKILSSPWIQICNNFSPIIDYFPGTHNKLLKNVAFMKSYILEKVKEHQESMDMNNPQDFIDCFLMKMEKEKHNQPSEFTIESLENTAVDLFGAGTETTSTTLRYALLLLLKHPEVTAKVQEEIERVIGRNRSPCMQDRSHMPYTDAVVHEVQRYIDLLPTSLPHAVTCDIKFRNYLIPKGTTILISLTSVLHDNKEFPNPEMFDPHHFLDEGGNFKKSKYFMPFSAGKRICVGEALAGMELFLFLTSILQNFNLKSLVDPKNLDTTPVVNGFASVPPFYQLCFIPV
Sequence of Cytochrome P450 2D6 (Homo sapiens) (P10635 whole entry, looked up): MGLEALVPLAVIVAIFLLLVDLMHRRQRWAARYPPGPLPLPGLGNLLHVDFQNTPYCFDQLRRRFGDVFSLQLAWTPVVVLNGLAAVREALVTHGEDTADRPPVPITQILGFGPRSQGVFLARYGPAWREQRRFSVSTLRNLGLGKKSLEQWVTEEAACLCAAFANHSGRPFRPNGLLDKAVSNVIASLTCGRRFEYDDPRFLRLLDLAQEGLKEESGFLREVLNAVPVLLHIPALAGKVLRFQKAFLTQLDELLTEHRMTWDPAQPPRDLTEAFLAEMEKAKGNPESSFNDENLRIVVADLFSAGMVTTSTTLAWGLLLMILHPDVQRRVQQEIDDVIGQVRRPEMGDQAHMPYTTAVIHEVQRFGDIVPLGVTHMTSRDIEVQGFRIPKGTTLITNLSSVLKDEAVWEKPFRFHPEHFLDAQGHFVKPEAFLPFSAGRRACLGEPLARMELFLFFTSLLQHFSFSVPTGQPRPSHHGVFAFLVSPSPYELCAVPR

With `CCc1ccc(C2=CC(c3cccc(OC)c3OC)n3c(nc4ccccc43)N2)cc1` (stereo not given), the Potency was 16.9 µM (active) in test [1] and 3.79 µM (active) in test [2].
On to `CNC(=O)c1ccc(CSc2nc3ccncc3n2Cc2ccc(C)cc2)cc1`, for which the Potency is 13.5 µM (active) in test [1] and 7.56 µM (active) in test [2].
Turning to `COCCn1c(SCC(=O)Nc2ccc(F)c(Cl)c2)nc2c(oc3ccccc32)c1=O`, the Potency in test [1] was 2.39 µM (active); in test [2], 0.952 µM (active).
As for `COc1ccc(CN(C2CCCCC2)[S+](C)(=O)[O-])cc1OC`, the Potency entry in test [1] is “inactive”. Further, the Potency in test [2] was 6.74 µM (active).
As for `Cc1cccc(NC(c2cccc(Cl)c2)c2ccc3cccnc3c2O)n1` (stereo not given), in test [1], the Potency entry was “inactive”. In addition, the Potency in test [2] is 28.2 µM (active).
`CC1=C(C(=O)Nc2cccc(-c3cn[nH]c3)c2)C(c2ccccc2Cl)N=C(Nc2nc3ccccc3o2)N1` (stereo not given): the figures for the Potency in test [1] and in test [2] were 21.3 µM (active) and 1.07 µM (active), respectively.
The matching figures for `Cc1ccc(Cn2ccnc2SCC(=O)Nc2nc3ccccc3s2)cc1`: 10.7 µM (active) and 8.49 µM (active).
The matching figures for `COC(=O)Cc1ccc(NC(=O)C2=C(C)NC(Nc3nc4ccccc4o3)=NC2c2ccccc2Cl)cc1` (stereo not given): “inactive” and 0.756 µM (active).
The matching figures for `O=C(Cn1c(=O)n(Cc2ccco2)c(=O)c2oc3ccccc3c21)Nc1ccccc1`: 0.756 µM (active) and 4.77 µM (active).
For the compound `C[C@H](O[C@H]1OCCN(Cc2n[nH]c(=O)[nH]2)[C@H]1c1ccc(F)cc1)c1cc(C(F)(F)F)cc(C(F)(F)F)c1`, the Potency is 10.7 µM (active) in test [1] and 9.52 µM (active) in test [2].
As to `COc1ccc(CCNc2nc(SCc3cccc(F)c3)nc3ccccc23)cc1OC`, the Potency in test [1] is 0.301 µM (active); in test [2], 0.756 µM (active).
The matching figures for `Cc1ccc(Cn2c(SCC(=O)NCc3ccccc3)nc3ccsc3c2=O)cc1`: 6.01 µM (active) and 6.74 µM (active).
Turning to `COc1cccc(C(=O)NC(c2ccc(Cl)cc2)c2cc(Cl)c3cccnc3c2O)c1` (stereo not given), in test [1], the Potency result is “inactive”. The Potency in test [2] is 23.9 µM (active).
Taken in the same sequence, the figures for `Cc1ccc(-n2c(SCc3ccccc3F)nc3[nH]ncc3c2=O)cc1C` were 16.9 µM (active) and 13.5 µM (active).
`Nc1c(-c2nc(-c3ccc4c(c3)OCO4)cs2)c2ccccn2c1C(=O)c1ccccc1`: the Potency entry in test [1] was “inactive”. In test [2], the Potency was 0.425 µM (active).
As for `Cc1ccc(C2=Nc3ccccc3N(CC(=O)Nc3ccccc3F)C(=O)C2)cc1C`, the Potency in test [1] is 2.39 µM (active). Besides, the Potency entry in test [2] is “inactive”.
Taken in the same sequence, the figures for `O=C(CSc1nnc(-c2cccc(F)c2)c(-c2cccc(F)c2)n1)NC1CCCCC1` were “inactive” and 1.51 µM (active).
As for `COc1ccc(CC2c3cc(OC)c(OC)cc3CCN2CCC(=O)OCCCCCOC(=O)CCN2CCc3cc(OC)c(OC)cc3C2Cc2ccc(OC)c(OC)c2)cc1OC` (stereo not given), the Potency entry in test [1] was “inactive”. The Potency in test [2] was 21.3 µM (active).
Taken in the same sequence, the figures for `COc1ccc(Cn2c(CCC(=O)Nc3cccc(OC)c3)nc3cccnc32)cc1` were 2.68 µM (active) and 4.77 µM (active).
Take `CC1=C(C(=O)NCc2cncn2C)C(c2ccccc2Cl)N=C(Nc2nc3ccccc3o2)N1` (stereo not given): the Potency was 9.52 µM (active) in test [1] and 7.56 µM (active) in test [2].
As to `CCc1ccc(-n2c(SCc3ccccc3Cl)nc3[nH]ncc3c2=O)cc1`, the values for the Potency in test [1] and in test [2] were 15.1 µM (active) and 23.9 µM (active), respectively.
Taken in the same sequence, the figures for `COc1ccccc1C(=O)Oc1ccc(C(c2c(C)[nH][nH]c2=O)c2c(C)[nH][nH]c2=O)cc1` were “inactive” and 10.7 µM (active).
For `CC1=C(C(=O)Nc2nnc(C)s2)C(c2ccccc2Cl)N=C(Nc2nc3ccccc3o2)N1` (stereo not given), in test [1], the Potency entry is “inactive”. Moreover, the Potency in test [2] was 9.52 µM (active).
Regarding `COc1ccc(-n2ccn(CC(=O)Nc3ccc(C)c(C)c3)c(=O)c2=O)cc1OC`, the Potency entry in test [1] and in test [2] was “inactive” in each case.
As to `Cc1cccn2c(=O)c3cc(C#N)c(=O)n(-c4nnc(SCc5ccc(Cl)cc5)s4)c3nc12`, in test [1], the Potency entry is “inactive”. Also, in test [2], the Potency is 6.01 µM (active).
